# Experimental data as given in PubChem BioAssay (NCATS).
# Records with an inconclusive call do not appear. A call without a number means that no potency is given here. Calls of active or inactive are those of the source. Calls come from the whole dose curve; tested in HEK293 reporter line.
# Assay: qHTS for Inhibitors of the Functional Ribonucleoprotein Complex (vRNP) of Lassa (LASV) Arenavirus: LASV Primary Screen - GLuc reporter signal (AID 1347082); note: nearly all actives have a fitted effect of over 60% in size
# Conditions: LASV minigenome vRNP, Gaussia luciferase reporter; series mostly up to 57.5 µM
Compound,Potency,"activity change, negative = inhibition"
CC[N+](C)(CC)CCOC(=O)C1c2ccccc2Oc2ccccc21,inactive,–
O=c1[nH]cnc2[nH]ncc12,inactive,–
CC(C)OP(=O)(CP(=O)(OC(C)C)OC(C)C)OC(C)C,inactive,–
Nc1ccn([C@@H]2CS[C@H](CO)O2)c(=O)n1,inactive,–
CC(=O)Nc1ncc([N+](=O)[O-])s1,inactive,–
CCCNC(C)C(=O)Nc1c(C)csc1C(=O)OC (stereo unspecified),inactive,–
CC(C)Cn1cnc2c(N)nc3ccccc3c21,inactive,–
Cc1nc2ccccn2c(=O)c1CCN1CCC(C(=O)c2ccc(F)cc2)CC1,inactive,–
O=C(N[C@H](CO)[C@H](O)c1ccc([N+](=O)[O-])cc1)C(Cl)Cl,inactive,–
CCN(CC)CCOC(=O)c1ccc(N)cc1,inactive,–
O=C(O)Cc1cccc(-c2cc(CCCCCCc3ccc(O[C@H]4O[C@H](CO)[C@@H](O)[C@H](O)[C@@H]4O)c(-c4cccc(CC(=O)O)c4)c3)ccc2O[C@H]2O[C@H](CO)[C@@H](O)[C@H](O)[C@@H]2O)c1,–,1.7% [at 0.757 µM] (inactive)
O=c1cc(O)c(Cl)c[nH]1,inactive,–
CCOC(=O)c1ccc(O)c(O)c1,inactive,–
COc1cc(C(=O)N2CCCCCCC2)cc(OC)c1OC,inactive,–
CC(O)C(=O)O (stereo unspecified),inactive,–
Nc1ccc(S(=O)(=O)NCc2ccccc2)cc1,inactive,–
COc1ccc2[nH]cc(CCNC(C)=O)c2c1,inactive,–
CC1CCN(CCCC(=O)c2ccc(F)cc2)CC1,inactive,–
Cc1cc(=O)[nH]c(=S)[nH]1,inactive,–

Compound,Potency,"activity change, negative = inhibition"
COC(=O)[C@@H]1[C@H]2C[C@H]3c4[nH]c5ccccc5c4CCN3C[C@@H]2CC[C@@H]1O,inactive,–
Cc1c(I)c(=O)n(-c2ccccc2)n1C,inactive,–
CC(CSC(=O)c1ccccc1)C(=O)N1C[C@@H](Sc2ccccc2)C[C@H]1C(=O)O (stereo partly specified),inactive,–
CC(=O)OCC(COC(C)=O)OC(C)=O,inactive,–
Nc1ccc(S(=O)(=O)Nc2ccnn2-c2ccccc2)cc1,inactive,–
COC(=O)C1=C(C)NC(C)=C(C(=O)OCCc2ccc(N3CCN(C(c4ccccc4)c4ccccc4)CC3)cc2)C1c1cccc([N+](=O)[O-])c1 (stereo unspecified),inactive,–
CCN(CC)CCNC(=O)COc1ccc(OC)cc1,inactive,–
CC1(C)O[C@@H]2C[C@H]3[C@@H]4CCC5=CC(=O)C=C[C@]5(C)[C@@H]4[C@@H](O)C[C@]3(C)[C@]2(C(=O)CO)O1,inactive,–
O=C(O)C(S)C(S)C(=O)O (stereo unspecified),inactive,–
O=C(O)COc1nn(Cc2ccccc2)c2ccccc12,inactive,–
CCc1cc(C(N)=S)ccn1,inactive,–
CCn1cc(C(=O)O)c(=O)c2cc(F)c(N3CCNC(C)C3)c(F)c21 (stereo unspecified),inactive,–
OCCN1CCN(CC/C=C2/c3ccccc3Sc3ccc(C(F)(F)F)cc32)CC1,inactive,–
CCOC(=O)[C@H](CCc1ccccc1)N[C@@H](C)C(=O)N1CCC[C@H]1C(=O)O,inactive,–
CC(N=C(NC#N)Nc1ccncc1)C(C)(C)C (stereo unspecified),inactive,–
O=C(O)CNC(=O)c1ccccc1,inactive,–
CC(C)(C)C(=O)Oc1ccc(S(=O)(=O)Nc2ccccc2C(=O)NCC(=O)O)cc1,inactive,–
CC=CC1=C(C(=O)O)N2C(=O)[C@H](NC(=O)[C@H](N)c3ccc(O)cc3)[C@@H]2SC1,inactive,–
CNC(=O)c1c(I)c(NC(C)=O)c(I)c(C(=O)O)c1I,inactive,–

# Assay: qHTS for Inhibitors of the Functional Ribonucleoprotein Complex (vRNP) of Lassa (LASV) Arenavirus: Viability assay - alamar blue signal for LASV Primary Screen (AID 1347083); note: nearly all actives have a fitted effect of over 80% in size
# Conditions: cell viability, alamar blue fluorescence (LASV minigenome counter-screen); series mostly up to 57.5 µM
Compound,Potency,"activity change, negative = reduced viability"
CC[N+](C)(CC)CCOC(=O)C1c2ccccc2Oc2ccccc21,inactive,–
O=c1[nH]cnc2[nH]ncc12,inactive,–
CC(C)OP(=O)(CP(=O)(OC(C)C)OC(C)C)OC(C)C,inactive,–
Nc1ccn([C@@H]2CS[C@H](CO)O2)c(=O)n1,inactive,–
CC(=O)Nc1ncc([N+](=O)[O-])s1,inactive,–
CCCNC(C)C(=O)Nc1c(C)csc1C(=O)OC (stereo unspecified),inactive,–
CC(C)Cn1cnc2c(N)nc3ccccc3c21,inactive,–
Cc1nc2ccccn2c(=O)c1CCN1CCC(C(=O)c2ccc(F)cc2)CC1,inactive,–
O=C(N[C@H](CO)[C@H](O)c1ccc([N+](=O)[O-])cc1)C(Cl)Cl,inactive,–
CCN(CC)CCOC(=O)c1ccc(N)cc1,inactive,–
O=C(O)Cc1cccc(-c2cc(CCCCCCc3ccc(O[C@H]4O[C@H](CO)[C@@H](O)[C@H](O)[C@@H]4O)c(-c4cccc(CC(=O)O)c4)c3)ccc2O[C@H]2O[C@H](CO)[C@@H](O)[C@H](O)[C@@H]2O)c1,–,10.5% [at 0.757 µM] (inactive)
O=c1cc(O)c(Cl)c[nH]1,inactive,–
CCOC(=O)c1ccc(O)c(O)c1,inactive,–
COc1cc(C(=O)N2CCCCCCC2)cc(OC)c1OC,inactive,–
CC(O)C(=O)O (stereo unspecified),inactive,–
Nc1ccc(S(=O)(=O)NCc2ccccc2)cc1,inactive,–
COc1ccc2[nH]cc(CCNC(C)=O)c2c1,inactive,–
CC1CCN(CCCC(=O)c2ccc(F)cc2)CC1,inactive,–
Cc1cc(=O)[nH]c(=S)[nH]1,inactive,–

Compound,Potency,"activity change, negative = reduced viability"
COC(=O)[C@@H]1[C@H]2C[C@H]3c4[nH]c5ccccc5c4CCN3C[C@@H]2CC[C@@H]1O,inactive,–
Cc1c(I)c(=O)n(-c2ccccc2)n1C,inactive,–
CC(CSC(=O)c1ccccc1)C(=O)N1C[C@@H](Sc2ccccc2)C[C@H]1C(=O)O (stereo partly specified),inactive,–
CC(=O)OCC(COC(C)=O)OC(C)=O,inactive,–
Nc1ccc(S(=O)(=O)Nc2ccnn2-c2ccccc2)cc1,inactive,–
COC(=O)C1=C(C)NC(C)=C(C(=O)OCCc2ccc(N3CCN(C(c4ccccc4)c4ccccc4)CC3)cc2)C1c1cccc([N+](=O)[O-])c1 (stereo unspecified),inactive,–
CCN(CC)CCNC(=O)COc1ccc(OC)cc1,inactive,–
CC1(C)O[C@@H]2C[C@H]3[C@@H]4CCC5=CC(=O)C=C[C@]5(C)[C@@H]4[C@@H](O)C[C@]3(C)[C@]2(C(=O)CO)O1,inactive,–
O=C(O)C(S)C(S)C(=O)O (stereo unspecified),inactive,–
O=C(O)COc1nn(Cc2ccccc2)c2ccccc12,inactive,–
CCc1cc(C(N)=S)ccn1,inactive,–
CCn1cc(C(=O)O)c(=O)c2cc(F)c(N3CCNC(C)C3)c(F)c21 (stereo unspecified),inactive,–
OCCN1CCN(CC/C=C2/c3ccccc3Sc3ccc(C(F)(F)F)cc32)CC1,inactive,–
CCOC(=O)[C@H](CCc1ccccc1)N[C@@H](C)C(=O)N1CCC[C@H]1C(=O)O,inactive,–
CC(N=C(NC#N)Nc1ccncc1)C(C)(C)C (stereo unspecified),inactive,–
O=C(O)CNC(=O)c1ccccc1,inactive,–
CC(C)(C)C(=O)Oc1ccc(S(=O)(=O)Nc2ccccc2C(=O)NCC(=O)O)cc1,inactive,–
CC=CC1=C(C(=O)O)N2C(=O)[C@H](NC(=O)[C@H](N)c3ccc(O)cc3)[C@@H]2SC1,inactive,–
CNC(=O)c1c(I)c(NC(C)=O)c(I)c(C(=O)O)c1I,inactive,–
